# Reference: PubChem BioAssay (NCATS)
# Records with an inconclusive call do not appear. Where a call stands in place of a potency, no number is given. Values without a mark were called inactive. Calls of active or inactive are those of the source. Calls follow the shape of the dose curve; as a rule, active = well fitted curve in the direction sought with a large enough effect; inconclusive = small, poorly fitted or top-dose-only effect, or another doubt; inactive = no such curve, though single readings can be large; an effect the other way counts as inactive or inconclusive.
# Key:
# NIH3T3 = experiment: qHTS assay to identify novel small-molecules to repurpose for Merkel cell carcinoma treatment (AID 1296009); details: MCC and control cell lines, CellTiter-Glo viability, 72 h; at 44.8 µM (top of the series) unless noted; also: nearly all actives have a fitted effect of over 60% in size
# Summary of the method: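 Luminescence from CellTiter-Glo, read 10 min after addition at room temperature, reported viability following a 72 hr, 37 degree celsius treatment with NPC or MIPE compounds in titration; values normalized to plate controls.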
# C33A = experiment: Primary qHTS to identify gynecologic anti-cancer compounds using libraries of approved drugs and bioactive compounds (AID 1345084); details: Gynecologic cancer cell panel viability, ATPlite luminescence, 48 h; series mostly up to 57.5 µM; also: nearly all actives have a fitted effect of over 55% in size
# Summary of the method: (§1)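 Five-point cytotoxicity, 48 h drug exposure at 37 C, 5% CO2, on cells seeded 16 h beforehand. ATP content read by ATPlite luminescence.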
# CAOV3 = experiment: as above; details: Gynecologic cancer cell panel viability, ATPlite luminescence, 48 h; series mostly up to 57.5 µM
# Summary of the method: as §1
# CASKI = experiment: as above; details: Gynecologic cancer cell panel viability, ATPlite luminescence, 48 h; series mostly up to 57.5 µM
# Summary of the method: as §1
# Es-2 = experiment: as above; details: Gynecologic cancer cell panel viability, ATPlite luminescence, 48 h; series mostly up to 57.5 µM
# Summary of the method: as §1
# HeLa = experiment: as above; details: Gynecologic cancer cell panel viability, ATPlite luminescence, 48 h; series mostly up to 57.5 µM
# Summary of the method: as §1
# Hek293T = experiment: as above; details: Gynecologic cancer cell panel viability, ATPlite luminescence, 48 h, control line for the selectivity index; series mostly up to 57.5 µM
# Summary of the method: as §1
# JEG-3 = experiment: as above; details: Gynecologic cancer cell panel viability, ATPlite luminescence, 48 h; series mostly up to 57.5 µM
# Summary of the method: as §1
# OV90 = experiment: as above; details: Gynecologic cancer cell panel viability, ATPlite luminescence, 48 h; series mostly up to 57.5 µM
# Summary of the method: as §1
# PA-1 = experiment: as above; details: Gynecologic cancer cell panel viability, ATPlite luminescence, 48 h; series mostly up to 57.5 µM
# Summary of the method: as §1
# Tov-21-G = experiment: as above; details: Gynecologic cancer cell panel viability, ATPlite luminescence, 48 h; series mostly up to 57.5 µM
# Summary of the method: as §1
# Tov112D = experiment: as above; details: Gynecologic cancer cell panel viability, ATPlite luminescence, 48 h; series mostly up to 57.5 µM
# Summary of the method: as §1
# SKOV3 = experiment: as above; details: Gynecologic cancer cell panel viability, ATPlite luminescence, 48 h; series mostly up to 57.5 µM
# Summary of the method: as §1
# [1] = Drug repurposing screens with cells derived from glioblastoma tumor samples (AID 1345199); details: GBM patient neurospheres viability, ATP luminescence, 48 h; also: nearly all actives have a fitted effect of over 40% in size; also: potency is read from the fitted curve at half-maximal effect
# Summary of the method: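 Primary testing used CD133+ neurospheres from four GBM patients, seven concentrations, 48 h exposure and ATP-based viability; confirmation added three slower-growing patient lines.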
# [2] = at 45.9 µM (top of the series), tumour line B
# [3] = at 45.9 µM (top of the series), tumour line D
# [4] = at 46.1 µM (top of the series), tumour line C
smiles,measurement,setting,value
C[C@@H]1O[C@@H](O[C@@H]2[C@@H](O)[C@H](O[C@@H]3[C@@H](O)[C@@H](O)[C@H](O[C@H]4[C@H](OC(=O)[C@]56CCC(C)(C)C[C@H]5C5=CCC7[C@@]8(C)C[C@H](O)[C@H](O[C@@H]9O[C@@H](C)[C@H](O)[C@@H](O)[C@H]9O)[C@@](C)(CO)C8CC[C@@]7(C)[C@]5(C)C[C@H]6O)O[C@H](C)[C@H](O)[C@@H]4O)O[C@H]3C)OC[C@H]2O)[C@H](O)[C@H](O)[C@H]1O (stereo partly specified),outcome,NIH3T3,inactive [at 9.27 µM]
same,"activity change, negative = cytotoxicity",C33A,1.27% [at 6.55 µM]
same,"activity change, negative = cytotoxicity",CAOV3,7.84% [at 6.55 µM]
same,"activity change, negative = cytotoxicity",CASKI,0.934% [at 6.55 µM]
same,"activity change, negative = cytotoxicity",Es-2,-4.41% [at 6.55 µM]
same,"activity change, negative = cytotoxicity",HeLa,3.33% [at 6.55 µM]
same,"activity change, negative = cytotoxicity",Hek293T,5.23% [at 6.55 µM]
same,"activity change, negative = cytotoxicity",JEG-3,1.34% [at 6.55 µM]
same,"activity change, negative = cytotoxicity",OV90,4.8% [at 6.55 µM]
same,"activity change, negative = cytotoxicity",PA-1,7.81% [at 6.55 µM]
same,"activity change, negative = cytotoxicity",Tov-21-G,-0.124% [at 6.55 µM]
same,"activity change, negative = cytotoxicity",Tov112D,9.68% [at 6.55 µM]
C=CC(C)(C)C1(CC2NC(=O)C3CCCN3C2=O)C(=O)Nc2cc3c(cc21)C=CC(C)(C)O3 (stereo unspecified),outcome,NIH3T3,inactive [at 17.4 µM]
same,Potency,C33A,inactive
same,Potency,CAOV3,inactive
same,Potency,CASKI,inactive
same,Potency,Es-2,inactive
same,Potency,HeLa,inactive
same,Potency,Hek293T,inactive
same,Potency,JEG-3,inactive
same,Potency,OV90,inactive
same,Potency,PA-1,inactive
same,Potency,SKOV3,inactive
same,Potency,Tov-21-G,inactive
same,Potency,Tov112D,inactive
C[C@]12C=CC(=O)C=C1CC[C@@H]1[C@@H]2[C@@H](O)C[C@@]2(C)[C@H]1CC[C@]2(O)C(=O)COC(=O)CCC(=O)O,outcome,NIH3T3,inactive
same,Potency,C33A,inactive
same,Potency,CAOV3,inactive
same,Potency,CASKI,inactive
same,Potency,Es-2,inactive
same,Potency,HeLa,inactive
same,Potency,Hek293T,inactive
same,Potency,JEG-3,inactive
same,Potency,OV90,inactive
same,Potency,PA-1,inactive
same,Potency,SKOV3,inactive
same,Potency,Tov-21-G,inactive
same,Potency,Tov112D,inactive
same,"activity, negative = cell killing",[1]; [2],-11.2%
same,"activity, negative = cell killing",[1]; [3],-5.28%
same,"activity, negative = cell killing","[1]; at 46 µM (top of the series), tumour line A",-20.8%
same,"activity, negative = cell killing",[1]; [4],7.76%
CC(=O)NCCCCn1c2c(c3ccccc31)C(=O)NCC2,outcome,NIH3T3,inactive
same,Potency,C33A,inactive
same,Potency,CAOV3,inactive
same,Potency,CASKI,inactive
same,Potency,Es-2,inactive
same,Potency,HeLa,inactive
same,Potency,Hek293T,inactive
same,Potency,JEG-3,inactive
same,Potency,OV90,inactive
same,Potency,PA-1,inactive
same,Potency,Tov-21-G,inactive
same,Potency,Tov112D,inactive
COc1cc(/C=C/C(=O)O[C@H]2[C@H](O)[C@@H](CO)O[C@@]2(CO)O[C@H]2O[C@H](COC(=O)c3ccc(O)cc3)[C@@H](O)[C@H](O)[C@H]2O)cc(OC)c1OC,outcome,NIH3T3,inactive [at 17.4 µM]
same,Potency,C33A,inactive
same,Potency,CAOV3,inactive
same,Potency,CASKI,inactive
same,Potency,Es-2,inactive
same,Potency,HeLa,inactive
same,Potency,Hek293T,inactive
same,Potency,JEG-3,inactive
same,Potency,OV90,inactive
same,Potency,PA-1,inactive
same,Potency,Tov-21-G,inactive
same,Potency,Tov112D,inactive
CC(/C=C/[C@]1(O)[C@@]2(C)CO[C@@]1(C)C[C@@H](O)C2)=C\C(=O)O[C@@H]1O[C@H](CO)[C@@H](O)[C@H](O)[C@H]1O,outcome,NIH3T3,inactive [at 17.4 µM]
same,Potency,C33A,inactive
same,Potency,CAOV3,inactive
same,Potency,CASKI,inactive
same,Potency,Es-2,inactive
same,Potency,HeLa,inactive
same,Potency,Hek293T,inactive
same,Potency,JEG-3,inactive
same,Potency,OV90,inactive
same,Potency,PA-1,inactive
same,Potency,SKOV3,inactive
same,Potency,Tov-21-G,inactive
same,Potency,Tov112D,inactive
O=C(/C=C/c1c(C(=O)O)[nH]c2cc(Cl)cc(Cl)c12)Nc1ccccc1,outcome,NIH3T3,inactive
same,Potency,C33A,inactive
same,Potency,CAOV3,inactive
same,Potency,CASKI,inactive
same,Potency,Es-2,inactive
same,Potency,HeLa,inactive
same,Potency,Hek293T,inactive
same,Potency,JEG-3,inactive
same,Potency,OV90,inactive
same,Potency,PA-1,inactive
same,Potency,Tov-21-G,inactive
same,Potency,Tov112D,inactive
CC1(C)C(=O)C(C)(C)c2cc(C(=O)Nc3ccc(C(=O)O)cc3)ccc21,outcome,NIH3T3,inactive
same,Potency,C33A,inactive
same,Potency,CAOV3,inactive
same,Potency,CASKI,inactive
same,Potency,Es-2,inactive
same,Potency,HeLa,inactive
same,Potency,Hek293T,inactive
same,Potency,JEG-3,inactive
same,Potency,OV90,inactive
same,Potency,PA-1,inactive
same,Potency,SKOV3,inactive
same,Potency,Tov-21-G,inactive
same,Potency,Tov112D,inactive
CC1(C)CCCC2(C)C(CO)C3CCC2C31 (stereo unspecified),outcome,NIH3T3,inactive
same,Potency,C33A,inactive
same,Potency,CAOV3,inactive
same,Potency,CASKI,inactive
same,Potency,Es-2,inactive
same,Potency,HeLa,inactive
same,Potency,Hek293T,inactive
same,Potency,JEG-3,inactive
same,Potency,OV90,inactive
same,Potency,PA-1,inactive
same,Potency,Tov-21-G,inactive
same,Potency,Tov112D,inactive
CC[C@H]1OC(=O)C[C@@H](O)[C@H](C)[C@@H](O[C@@H]2O[C@H](C)[C@@H](O)[C@H](N(C)C)[C@H]2O)[C@@H](CCN2C[C@H](C)C[C@H](C)C2)C[C@@H](C)C(=O)/C=C/C(C)=C/[C@@H]1CO[C@@H]1O[C@H](C)[C@@H](O)[C@@H](OC)[C@H]1OC,outcome,NIH3T3,inactive
same,Potency,C33A,inactive
same,Potency,CAOV3,inactive
same,Potency,CASKI,inactive
same,Potency,Es-2,inactive
same,Potency,HeLa,inactive
same,Potency,Hek293T,inactive
same,Potency,JEG-3,inactive
same,Potency,OV90,inactive
same,Potency,PA-1,inactive
same,Potency,SKOV3,inactive
same,Potency,Tov-21-G,inactive
same,Potency,Tov112D,inactive
same,"activity, negative = cell killing",[1]; [2],-3.99%
same,"activity, negative = cell killing",[1]; [3],-15.7%
same,"activity, negative = cell killing",[1]; [4],-6.47%
same,Potency,[1]; tumour line A,22.4 µM (active)
CC1(C)OC(=O)C(OCC2CC2)=C1c1ccc(S(C)(=O)=O)cc1,outcome,NIH3T3,inactive
same,Potency,C33A,inactive
same,Potency,CAOV3,inactive
same,Potency,CASKI,inactive
same,Potency,Es-2,inactive
same,Potency,HeLa,inactive
same,Potency,Hek293T,inactive
same,Potency,JEG-3,inactive
same,Potency,OV90,inactive
same,Potency,PA-1,inactive
same,Potency,Tov-21-G,inactive
same,Potency,Tov112D,inactive
Nc1ncnc2c1ncn2[C@H]1CCCO1,outcome,NIH3T3,inactive
same,Potency,C33A,inactive
same,Potency,CAOV3,inactive
same,Potency,CASKI,inactive
same,Potency,Es-2,inactive
same,Potency,HeLa,inactive
same,Potency,Hek293T,inactive
same,Potency,JEG-3,inactive
same,Potency,OV90,inactive
same,Potency,PA-1,inactive
same,Potency,SKOV3,inactive
same,Potency,Tov-21-G,inactive
same,Potency,Tov112D,inactive
CC1(O)CCC2C(C(=O)O)=COC(OC3OC(CO)C(O)C(O)C3OC(=O)/C=C/c3ccc(O)cc3)C21 (stereo unspecified),outcome,NIH3T3,inactive [at 17.4 µM]
same,Potency,C33A,inactive
same,Potency,CAOV3,inactive
same,Potency,CASKI,inactive
same,Potency,Es-2,inactive
same,Potency,HeLa,inactive
same,Potency,Hek293T,inactive
same,Potency,JEG-3,inactive
same,Potency,OV90,inactive
same,Potency,PA-1,inactive
same,Potency,SKOV3,inactive
same,Potency,Tov-21-G,inactive
same,Potency,Tov112D,inactive
